Source: PubChem
TDP43 rescue = qHTS of TDP-43 Inhibitors | TDP-43 expressing yeast growth rescue, BacTiter-Glo, 24 h | Potency, µM (doses to about 46.1 µM), for the others: top-dose growth rescue (activation), hits mostly activators | 410,000 compounds, 1.8% hits | AID 652104, 2013; note: % of control where 0% means no effect; nearly all actives have a fitted effect of over 50% in size
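Growth rescue of TDP-43-toxic yeast measured as ATP luminescence (BacTiter-Glo). Cells grown to mid-log in raffinose, induced in galactose at OD600=0.02, exposed to compound 24 hr at 30 deg C.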
aSyn yeast inh = qHTS of alpha-syn Inhibitors; Yeast expressing alpha-synuclein, growth rescue, BacTiter-Glo, 24 h; Potency, µM (highest dose often 46.1 µM), inactives show at the highest dose growth rescue (activation), hits mostly activators; 370,000 compounds, 0.14% hits; AID 652106, 2013; note: % of control where 0% means no effect; nearly all actives have a fitted effect of over 65% in size
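Galactose-induced alpha-syn yeast (OD600=0.02, raffinose-pregrown) + pinned cpd, 24 hr, 30 deg C; growth by BacTiter-Glo luminescence. Growth restoration scores as activation.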
Abeta yeast res = qHTS for compounds that reverse cellular toxicity of Amyloid beta (A-beta) peptide in yeast: Primary Screen | yeast expressing A-beta42, growth rescue, OD600, 48 h; response scale: 0% DMSO, 100% iron-clioquinol control | Potency, µM (series often up to 46.1 µM), actives largely listed as activators | 410,000 compounds, 0.063% hits | AID 1347071, 2019; note: nearly all actives have a fitted effect of over 55% in size
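Growth rescue measured by 600 nm absorbance after 48 h yeast culture at 30 C with compound. Values normalized between DMSO and an equimolar ferric chloride plus clioquinol control.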
FUS suppressor = qHTS for Suppressors of FUS Proteinopathy: Primary screen using FUS-linked yeast assay. Potency, µM (highest dose often 76.6 µM), hits mostly activators. 390,000 compounds, 0.24% hits. S. cerevisiae FUS-expressing, growth rescue, OD600, 24 h;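 note: plate controls were DMSO vehicle for no effect and reference control for full effect; nearly all actives have a fitted effect of over 55% in size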
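Yeast expressing FUS under galactose induction, OD 0.005 in 2% galactose medium; compounds in a dilution series, 24 h at 30C. Growth rescue by absorbance at 600 nm; CP55940 positive control, DMSO negative.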
* hit, by the source's call; i = inactive; ? = inconclusive; · = not tested or not shown; [ ] = remark or other dose. Shown are actives, neighbours in structure and some others; about 2.1% of the full set was active somewhere. Calls come from the whole dose curve; as a rule, active = well fitted curve in the direction sought with a large enough effect; inconclusive = small, poorly fitted or top-dose-only effect, or another doubt; inactive = no such curve, though single readings can be large; an effect the other way counts as inactive or inconclusive. Potency is the fitted concentration of half-maximal effect.

SMILES	TDP43 rescue	aSyn yeast inh	Abeta yeast res	FUS suppressor
O=C(COc1ccccc1)NCCS(=O)(=O)N1CCN(c2ccccc2)CC1	13.4%	3.0%	i	i
CCOc1ccc(CCN2C(=O)C(=O)N([C@@H](Cc3ccccc3)CN3CCC[C@H]3CN3C(=O)C(=O)NC[C@@H]3Cc3ccccc3)C[C@@H]2Cc2ccc(O)cc2)cc1	7.1%	0.4%	i	15.8µM*
N#Cc1ccccc1S(=O)(=O)N1CCN(C(=O)C2CC(=O)N(c3ccc4c(c3)OCCO4)C2)CC1 (stereo unspecified)	9.6%	-3.5%	i	·
CNC(=O)COC(=O)/C=C/c1nc2ccccc2s1	15.8µM*	7.4%	i	i
CCOC(=O)CNC(=O)CSc1nnc(-c2ccccc2)c(-c2ccccc2)n1	-14.2%	-0.2%	i	i
O=c1[nH]c2ccc(S(=O)(=O)NCCO)cc2[nH]1	15.4%	0.0%	i	i
CC(=O)Nc1cccc(C(=O)OCc2ccccc2)c1	12.6µM*	-7.2%	i	i
COc1ccccc1C(=O)Nc1nc(-c2ccccc2)ns1	?	-22.6%	i	i
CC(C)C[C@H]1CNC(=S)N1C[C@H]1CCCN1C[C@H](CC(C)C)N1C[C@H](CC(C)C)N(CCc2ccccc2)C1=S	28.0%	-31.8%	?	i
Clc1ccc(CSc2nccn2Cc2ccccc2)cc1	15.8µM*	2.7%	i	i
Cn1c(=O)c(-c2cccc(Cl)c2)c(O)c2ccccc21	11.2µM*	7.0%	i	i
c1ccc(-c2ccc(OCCOCCn3cncn3)cc2)cc1	14.1µM*	-0.2%	i	i
Cc1c(Cl)cccc1NC(=S)N=Nc1c(O)n(CN2CCOCC2)c2ccccc12	15.1%	1.4%	22.4µM*	i
CCOc1ccc(NS(=O)(=O)c2cnc(Cl)c(Cl)c2)cc1	-61.4%	7.7%	i	·
CCOC(=O)c1c(C)[nH]c(C(=O)/C(C#N)=C/c2ccc(OCC)cc2)c1C	15.8µM*	-8.2%	i	·
O=C(O)c1ccccc1COc1ccccc1Cl	-22.4%	-23.8%	i	i
COc1ccc(OC)c2sc(NNC(=O)C3COc4ccccc4O3)nc12 (stereo unspecified)	6.31µM*	5.2%	?	i
CCN1CCc2c(sc(NC(=O)C3COc4ccccc4O3)c2C(N)=O)C1 (stereo unspecified)	19.8%	2.8%	i	·
CCOC(=O)C1=CCN(S(=O)(=O)c2cccc(Cl)c2)C1c1ccc(C)cc1 (stereo unspecified)	?	?	i	i
O=C(Nc1ccc(N2CCN(C(=O)c3ccccc3)CC2)cc1)c1cc([N+](=O)[O-])ccc1N1CCOCC1	-8.4%	1.3%	i	35.5µM*
O=C(Nc1ccccc1)C1CCCN1S(=O)(=O)c1cccs1 (stereo unspecified)	5.8%	-9.4%	i	i
OC1(C(F)(F)F)CC(c2ccc3ccccc3c2)=NO1 (stereo unspecified)	3.16µM*	-10.2%	i	i
CCn1c2ccccc2c2cc([N+](=O)[O-])ccc21	-23.1%	10.8%	i	i
COc1ccc(NC(=O)c2ccccc2-c2ccccc2)c(C)c1	-8.0%	-1.8%	i	i
NNc1ncnc2scc(-c3ccc(Cl)cc3)c12	15.8µM*	13.8%	i	i
SMILES	TDP43 rescue	aSyn yeast inh	Abeta yeast res	FUS suppressor
O=C(CSc1n[nH]c(-c2ccncc2)n1)NC1CCS(=O)(=O)C1 (stereo unspecified)	5.6%	0.6%	i	?
CCC(C)(C)NC(=S)Nc1ccccc1C	0.0%	-12.5%	12.6µM*	i
CCOc1ccccc1N1CCN(C(=O)c2cc3ccccc3cc2OC)CC1	14.1µM*	6.9%	i	i
Cc1cc(C)c(C)c(S(=O)(=O)N2CCN(C(=S)NCC3CCCO3)CC2)c1C (stereo unspecified)	22.4µM*	21.9%	?	?
COc1ccc(CCNC(=O)C2CCCN(C(=O)c3ccc(Cl)cc3)C2)cc1 (stereo unspecified)	-18.7%	-4.1%	i	i
CC1CCC(C(C)C)C(OCC(O)CNC(C)(C)C)C1 (stereo unspecified)	7.6%	9.3%	i	i
COc1ccccc1N1CCN(C(=O)c2cc3c(=O)n4ccccc4nc3s2)CC1	20µM*	8.0%	i	i
Cc1cccc(NS(=O)(=O)c2ccc3c(c2)[C@H]2C=CC[C@H]2[C@@H](c2ccc(F)cc2)N3)c1	0.9%[9.22 µM]	·	i	?
Clc1ccc(-c2cc3ccccc3nc2N2CCOCC2)cc1	17.8µM*	9.8%	i	i
CC(NC(=O)COC(=O)C1CCN(c2ccc(C(F)(F)F)cn2)CC1)c1ccccc1 (stereo unspecified)	-3.9%	27.3%	i	i
Cc1ccc(-c2nnn3c2nc(Cl)c2ccccc23)cc1	4.5%	-17.1%	i	i
Cc1ccc(O)c(C(=O)/C=C/c2ccc3c(c2)OCCCO3)c1	14.1µM*	-18.1%	i	i
Cc1ccc2c(C)c(C(=O)N3CCC(O)(c4ccccc4)CC3)oc2c1C	22.4µM*	10.1%	i	i
N/C(=N\OC(=O)C1CCCCC1)c1cccc(Br)c1	-45.2%	-35.8%	i	i
COc1ccc(C(C)=O)cc1Cn1c(C)c(C(=O)NCc2ccc(C(F)(F)F)cc2)sc1=O	0.0%	-9.3%	i	i
Cc1c(OC(C(=O)O)c2ccccc2)ccc2c1oc(=O)c1ccccc12 (stereo unspecified)	-18.2%	?	i	i
CC(=Nc1ccc(Br)cc1)c1sc2ccccc2c1O	11.4%	-5.8%	i	i
O=C(OC12CCCN(C1)/C(=C/c1cccc(Cl)c1)C2)c1ccccc1 (stereo unspecified)	·	·	·	i
CCCN1C(=O)/C(=C/c2ccc(C)s2)NC1=S	11.2µM*	-7.8%	i	i
C(=N\Nc1nc(-c2cccnc2)nc2ccccc12)/c1ccccc1	12.5%	-7.2%	i	i
CCCCC(c1nnnn1CC1CCCO1)N1CCN(c2cc(Cl)ccc2C)CC1 (stereo unspecified)	17.8µM*	-13.7%	i	·
COc1cc(C(O)c2nc(-c3ccc(C)c(C)c3)cs2)ccc1F (stereo unspecified)	35.5µM*	?	i	i
Clc1cccc(CSc2nnc(-c3ccccn3)n2Cc2ccco2)c1	20µM*	7.7%	i	?
Nc1c(C(=O)NCCN2CCOCC2)c2nc3ccccc3nc2n1-c1cccc(F)c1	-12.8%	-1.4%	i	i
C/C(=N\NC(=S)NC(C)C)c1ccccc1	22.8%	-9.2%	11.2µM*	i
COc1cccc2c1Oc1ncccc1N(C(=O)CCC(=O)NCc1ccc(N(C)C)cc1)C2	6.9%	·	i	i
Nc1nn(-c2ccccc2)c(N)c1N=Nc1ccccc1F	12.6µM*	-26.5%	i	i
Cc1cccc(NC(=O)c2cccc(S(=O)(=O)N(C)C3CCCCC3)c2)n1	20µM*	11.5%	i	i
COc1ccc(NC(=O)COC(=O)c2ccc(OCc3c(C)noc3C)cc2)cc1OC	14.5%	9.6%	i	i
COc1ccc(N2CCN(C(=O)Cc3noc4ccc(C)cc34)CC2)cc1	11.2µM*	·	i	i
